The values below come from PubChem BioAssay AID1569 (National Center for Advancing Translational Sciences (NCATS), 2009).

Inconclusive results are not listed. Values without a mark were called inactive. The source made the active and inactive calls. The call rests on the fitted dose curve; in most records, active means well fitted inhibition curve with a large enough effect; inconclusive means small, poorly fitted or top-dose-only effect, or effect the other way, or another doubt; inactive means no such curve, though single readings can be large or run the other way.
Potency means the concentration at half of the fitted maximal effect.

The test is described as follows: Confirmation Concentration-Response Assay for lipid storage modulators. Further: nearly all actives have a fitted effect of over 80% in size.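 On activity change, negative = inhibition: -100% = full block of lipid deposition by 20 µM Triacsin C.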 To be noted: Drosophila S3 cells, lipid droplet BODIPY/CellTracker ratio, 18-24 h; series mostly up to 46.1 µM; activity change, negative = inhibition: at the top concentration. In short, it runs like this:
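Cells at 5,000/well received compound as a titration plus oleic acid (added as 400 uM solution) and were incubated 18–24 h at 24 °C. BODIPY 493/503 lipid signal and CellTracker Red cell count were read by 488-nm laser-scanning cytometry. Activity was normalised to 20 uM Triacsin C.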
Consider `COc1cc(NC(=O)COc2ccccc2[N+](=O)[O-])ccc1NC(=O)c1cccs1`, for which the Potency is 17.7 µM (active). Regarding `CN(Cc1cccc(F)c1)C(=O)c1ccc2c(=O)n3c(nc2c1)CCC3`, the “activity change, negative = inhibition” value was -8.33%. Regarding `CCOC(=O)C1CCN(C(=O)C2(NC(=O)Nc3ccccc3C)CCCCC2)CC1`, the Potency was 2.5 µM (active).

With `Cc1ccccc1NC(=O)NC1(C(=O)N2CCC(O)CC2)CCCCC1`, the “activity change, negative = inhibition” value was 12.7%. `CCOc1ccc(CCNC(=O)c2cc3sccc3n2C)cc1OCC`: the Potency was 0.705 µM (active). As to `COc1cccc(C(=O)O[C@H]2[C@H](C)NS(=O)(=O)[C@H]3C[C@@H]4C=C[C@]23O4)c1`, the “activity change, negative = inhibition” value was 8.12%.

As to `COc1ccc(CCNC(=O)c2ccc(N(C)S(=O)(=O)c3ccc(C)cc3)cc2)cc1OC`, the Potency is 14.1 µM (active). The same measure, in the same setting: with `Cc1ccc(C)c(OCc2cc(C(=O)N3CC[C@@H]4CCCC[C@H]4C3)no2)c1` the figure was 14.1 µM (active). For `CCOc1ccc(CCNC(=O)COC(=O)c2c(C)nn(-c3ccccc3)c2C)cc1OCC`, the Potency is 1.58 µM (active). Take `O=C(NCC1(N2CCOCC2)CCCCC1)c1ccc(S(=O)(=O)Nc2ccccc2F)cc1`: the Potency was 3.97 µM (active). On to `COc1ccc(CCNC(=O)CSC2=NS(=O)(=O)c3ccccc3N2)cc1OC`, for which the “activity change, negative = inhibition” value is 8%. As to `COC(=O)c1ccccc1NC(=O)c1ccc(F)cc1F`, the Potency is 1.41 µM [activator] (active). The same measure, in the same setting: under `CCOc1ccc(CCNC(=O)COC(=O)/C=C/c2ccc(OCC#N)c(OC)c2)cc1OCC` stands 3.15 µM (active); under `CCOc1ccc(CCNC(=O)Cn2cccc2C(=O)c2ccccc2C)cc1OCC`, 4.99 µM (active); under `Cc1cc(N2CCCC2=O)cc(C)c1S(=O)(=O)NCCOc1ccc(C(C)(C)C)cc1`, 3.97 µM (active).
